HepG2 viability – HepG2 cytotoxicity, counter-screen for TGF-b inhibitors; HepG2 CAGA-GFP viability, ATP luminescence, 18 h; Potency, µM (titrated, usually from 46.1 µM), usual class: cytotoxic; actives 0.76% (n = 410,000); AID 588856
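CellTiter-Glo luminescence gave cytotoxicity after 18 hours at 37 degrees C. The cells were HepG2 CAGA-GFP in 1% FBS DMEM, stimulated with 500 pg/mL TGF-beta after compound addition. %Activity was normalised to no-cell wells (complete cell-killing) and DMSO (no toxicity), and curves were fitted and classified.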
TDP1 cell noCPT – qHTS for Inhibitors of human tyrosyl-DNA phosphodiesterase 1 (TDP1): qHTS in cells in absence of CPT | DT40 Tdp1-/- hTDP1 cells, no CPT, ATP luminescence, 48 h | Potency, µM (doses to about 46.2 µM), most hits filed as inhibitors | actives 15% (n = 420,000); note: nearly all actives have a fitted effect of over 55% in size
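Camptothecin absent (DMSO only). Human TDP1-complemented DT40 knockout cells, 400 cells/well, 37 °C for minimum 48 hr; ATP measured via CellTiter-Glo, 30 min dark incubation, luminescence.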
TDP1 cell CPT – growth inhibition of DT40 Tdp1-/-;hTDP1 cells with camptothecin (screen for TDP1 inhibitors) | chicken DT40 Tdp1-/-;hTDP1 cells + 20 nM CPT, ATP luminescence, 48 h | Potency, µM (series often up to 46.2 µM), actives largely listed as inhibitors | actives 12% (n = 420,000) | AID 686979; note: nearly all actives have a fitted effect of over 55% in size
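Chicken DT40 Tdp1-/- cells stably complemented with human TDP1 were seeded at 400 cells/well in medium containing 20 nM camptothecin, exposed to pin-transferred compounds, and grown at 37 °C for at least 48 hr. Viability was read as ATP luminescence.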
HT1080 IDH1KD tx – kills HT-1080 cells with IDH1 knockdown; HT-1080 IDH1 knockdown viability, ATP luminescence, 48 h; Potency, µM (doses to about 46.1 µM), usual class: cytotoxic; actives 2% (n = 360,000)
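Using the IDH1-knockdown HT-1080 line run in the same batch and compound series as the NT line, viability after 48 h at 37 °C was determined by CellTiter-Glo luminescence and expressed as % activity.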
TGFb inhibitor – TGF-b pathway inhibition; actives 1.2% (n = 410,000); HepG2 CAGA-GFP TGF-b/SMAD3 reporter, GFP fluorescence, 18 h; TGF-beta stimulated, 500 pg/mL final; Potency, µM (titrated, usually from 46.1 µM), actives largely listed as inhibitors; AID 588855; note: nearly all actives have a fitted effect of over 65% in size
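Smad-responsive CAGA-GFP expression was quantified in HEPG2 cells exposed to compounds and 500 pg/mL final TGF-beta for 18 h at 37 degrees C; unstimulated wells defined full inhibition.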
HT1080-NT tox – kills 2HG-producing HT-1080-NT fibrosarcoma cells | HT-1080-NT fibrosarcoma viability, CellTiter-Glo ATP luminescence, 48 h | Potency, µM (doses to about 46.1 µM), hits mostly cytotoxic | actives 1.6% (n = 360,000);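 note: NT is the 2HG producing partner of a matched IDH1 knockdown line; nearly all actives have a fitted effect of over 55% in size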
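Compounds were tested in concentration-response format on HT-1080-NT cells for 48 hours at 37 degrees C. Cell viability came from CellTiter-Glo luminescence; curves were classified by r2, response magnitude and activity.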
Each line names hits and unclear results; the compound was inactive in the other large screens; ! = not active in a repeat. Compounds with a hit are over-represented: about 17% of the library has one in this group of screens. Calls come from the whole dose curve; as a rule, active = well fitted curve in the direction sought with a large enough effect; inconclusive = small, poorly fitted or top-dose-only effect, or another doubt; inactive = no such curve, though single readings can be large; an effect the other way counts as inactive or inconclusive.

Cc1c(O)cc2n(c1=O)-c1ccccc1C2(C)C	none
Cc1nc(Nc2cc(F)ccc2C)c2nnn(Cc3ccccc3)c2n1	TDP1 cell noCPT 21µM, TDP1 cell CPT inconclusive
FC(F)(F)c1ccccc1Cc1c(-c2cccc(Cl)c2)nc2c3ccccc3ccn12	TDP1 cell noCPT 20.6µM, TDP1 cell CPT inconclusive (no result: HepG2 viability, TGFb inhibitor)
N=C(N)c1ccc(/C=C/c2ccc(C(=N)N)cc2O)cc1	TDP1 cell noCPT inconclusive, TDP1 cell CPT 13µM!
O=C(O)CN1C(=O)/C(=C\c2cc([N+](=O)[O-])ccc2OCc2ccccc2Cl)SC1=S	none
Cn1nc(C(=O)NCC2COc3ccccc3O2)c2ccccc2c1=O (stereo not drawn)	TDP1 cell noCPT 20.6µM, TDP1 cell CPT 23.1µM
Cc1ccc(-c2nc(-c3cc4cccc(OCc5cccc(C)c5)c4oc3=O)no2)cc1	TDP1 cell noCPT 9.2µM, TDP1 cell CPT inconclusive (no result: HT1080 IDH1KD tx, HT1080-NT tox)
Cn1c(NC(=O)COc2ccccc2)cc(=O)n(C)c1=O	TDP1 cell CPT inconclusive
O=C(Cc1cccs1)NC1(C(=O)NC2CCCC2)CCCCC1	TDP1 cell CPT inconclusive
Cc1ccccc1NC(=O)C[n+]1cc(-c2ccccc2)n2c1CCC2	none
CC1(C(=O)NC2CCc3ccccc32)CCN1CCc1ccccc1 (stereo not drawn)	TDP1 cell noCPT 18µM, TDP1 cell CPT 16µM
CCOC(=O)C1CCCN(C(=O)c2ccc(-c3ccccc3)cc2)CC1 (stereo not drawn)	TDP1 cell noCPT inconclusive, TDP1 cell CPT 16µM
Cc1ccc(NC(=O)C[n+]2cc(-c3ccc(C)cc3)n3c2CCC3)cc1	TDP1 cell noCPT 5.2µM, TDP1 cell CPT 4.1µM
O=C(COc1ccccc1F)Nc1c2c(nn1-c1ccccc1)CS(=O)(=O)C2	none
Cc1cc(C)cc(NC(=S)/C(=C(\[O-])c2ccc(Cl)s2)[n+]2cccc(C)c2)c1	TDP1 cell noCPT 21µM, TDP1 cell CPT 18µM
CC[C@@H](NC(=O)[C@H](Cc1ccccc1)NC(=O)CC[C@H]1O[C@@H](n2ccc(=O)[nH]c2=O)[C@H](O)[C@@H]1O)c1ccccc1	none
O=C(CCSCc1ccccc1Cl)N1CCN(c2ccc(F)cc2)CC1	TDP1 cell noCPT inconclusive, TDP1 cell CPT inconclusive, TGFb inhibitor inconclusive (no result: HT1080 IDH1KD tx, HT1080-NT tox)
CCCC1S/C(=N/N=C/c2ccco2)NC1=O (stereo not drawn)	none
N#Cc1ccc(Oc2ccc(NC(=O)C3CC=CCC3C(=O)O)cc2)cc1 (stereo not drawn)	TDP1 cell noCPT inconclusive
O=C(Cc1ccccc1)N[C@@H](Cc1ccccc1)c1nc2ccccc2[nH]1	TDP1 cell noCPT 23µM, TDP1 cell CPT inconclusive
O=C(C(=O)N1CCC(Cc2ccccc2)CC1)c1cccc(Br)c1	TDP1 cell noCPT inconclusive, TDP1 cell CPT inconclusive, HT1080 IDH1KD tx inconclusive (no result: HepG2 viability, TGFb inhibitor)
CN1CCCN(S(=O)(=O)c2cccc(Cl)c2Cl)CC1	none
COC(=O)Cc1ccc(NC(C)=O)cc1	none
CCN(C(=O)CSc1nc(C)nc2sc3c(c12)CCC3)C1CCS(=O)(=O)C1 (stereo not drawn)	TDP1 cell noCPT 21µM, TDP1 cell CPT inconclusive
C=CCn1c(C)cc(C(=O)COc2ncnc3sccc23)c1C	TDP1 cell noCPT 16µM, TDP1 cell CPT inconclusive, HT1080 IDH1KD tx inconclusive
Cc1cc(C)c2oc(C(=O)Nc3ccc(S(=O)(=O)N4CCC(C)CC4)cc3)cc(=O)c2c1	TDP1 cell noCPT 7.3µM, TDP1 cell CPT 10µM
COc1ccc(/C=C2/CCc3ccccc3C2=O)cc1CN1CCOCC1	TDP1 cell noCPT 16.4µM, TDP1 cell CPT 23.1µM
COc1ccc(Cl)c2sc(N(CCN(C)C)C(=O)CCS(=O)(=O)c3ccc(C)cc3)nc12	TDP1 cell noCPT inconclusive, TDP1 cell CPT inconclusive, TGFb inhibitor inconclusive, HT1080-NT tox inconclusive
COc1ccc(Nc2nc(C)nc3c2nnn3Cc2ccccc2)cc1OC	TDP1 cell noCPT 23µM, TDP1 cell CPT inconclusive
COc1ccc(C)cc1S(=O)(=O)N1CCN(C(=O)c2ncoc2-c2ccccc2F)CC1	TDP1 cell noCPT inconclusive
OC(CNCc1ccccc1F)(c1ccc(F)cc1)c1ccc(F)cc1	TDP1 cell noCPT inconclusive
O=S(=O)([O-])CCC[N+]1(CC#Cc2ccccc2)CCCCC1	TDP1 cell noCPT 15µM, TDP1 cell CPT 16µM
CCOCc1cn(CC(=O)c2ccc([N+](=O)[O-])cc2)c(C)nc1=N	TDP1 cell noCPT inconclusive, TDP1 cell CPT 23µM, HT1080 IDH1KD tx inconclusive
CCN(CC)C(=O)Oc1ccc2oc(=O)cc(-c3cc4cccc(OC)c4o3)c2c1	TDP1 cell CPT inconclusive
CC(=O)c1cc(-c2ccccc2)n(CCC(=O)Nc2cc(C)cc(C)c2)c1C	TDP1 cell noCPT inconclusive, TDP1 cell CPT inconclusive, TGFb inhibitor inconclusive (no result: HT1080 IDH1KD tx, HT1080-NT tox)
O=C(NCc1ccncc1)c1cnn(-c2nccc(-c3cc4ccccc4o3)n2)c1C1CC1	TDP1 cell CPT inconclusive (no result: HepG2 viability, HT1080 IDH1KD tx, TGFb inhibitor, HT1080-NT tox)
CC1(C(=O)NS(=O)(=O)C2CC2)CCCN(C(=O)Cc2ccc(F)cc2)C1 (stereo not drawn)	TDP1 cell noCPT inconclusive, TDP1 cell CPT inconclusive
O=C(Nc1nc2c(s1)CCCC2)c1cccc(S(=O)(=O)N2CCCc3ccccc32)c1	TDP1 cell noCPT 23µM, TDP1 cell CPT 26µM, TGFb inhibitor inconclusive
Oc1c(CN2CCCCC2)cc(COCc2ccccc2)c2cccnc12	TDP1 cell noCPT 4.61µM, TDP1 cell CPT 4.11µM, HT1080 IDH1KD tx 2.91µM, TGFb inhibitor inconclusive, HT1080-NT tox 7.31µM
Cc1sc2ncnc(NCC3(N4CCOCC4)CCCCC3)c2c1C	TDP1 cell noCPT 23µM, TDP1 cell CPT 21µM, TGFb inhibitor inconclusive

High-throughput results (PubChem BioAssay)
